Measured values from the supplement of paper PMC10515830.
Where a name gives a salt, the structure may show the parent alone.

Columns and labels:
Details in all cases: 10 µM; exposure time 6 h
[1] = test system: Danio rerio larvae (5 dpf); test: difference in excitability vs DMSO (percentage points); higher = more excitable than DMSO
In short: (§1)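 Library compounds were tested at 10 µM final in 100 µL egg water on wild-type 5 dpf zebrafish larvae in 96-well plates for 6 h, with 48 larvae per compound. After 3 h, plates at 28.5 ℃ were imaged every 6 s during a 3-h run of moving lines and 100 ms, 400Hz tones. Behaviours were quantified by Z-LaP Tracker and reported as the compound mean less the vehicle control mean, in percentage points.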

[2] = test system: Danio rerio larvae (5 dpf); test: difference in startle response vs DMSO (percentage points); higher = stronger startle than DMSO
In short: as §1

[3] = test system: Danio rerio larvae (5 dpf); test: difference in activity during first hour vs DMSO (percentage points); higher = more activity than DMSO
In short: as §1

[4] = test system: Danio rerio larvae (5 dpf); test: difference in habituation to acoustic stimuli vs DMSO (percentage points); higher = more habituation than DMSO
In short: as §1

[5] = test system: Danio rerio larvae (5 dpf); test: difference in combined optomotor response to red, green and blue moving lines vs DMSO (percentage points); higher = stronger optomotor response than DMSO
In short: as §1

| SMILES | difference in excitability [1] | difference in startle response [2] | difference in activity during first hour [3] | difference in habituation to acoustic stimuli [4] | difference [5] |
| --- | --- | --- | --- | --- | --- |
| NCC1(CC(=O)O)CCCCC1 [Gabapentin] | -1.43 | 8.77 | 13.9 | 2.43 | 6.89 |
| CCOC(=O)CC(SP(=S)(OC)OC)C(=O)OCC (stereo not given) [Malathion] | 21.4 | 5.73 | -5.37 | 1.62 | 14.9 |
| CN(C)C(=O)Oc1cccc([N+](C)(C)C)c1 [Neostigmine (methyl sulfate)] | -10.3 | 0.754 | 11.2 | 5.23 | 17 |
| CC(=O)O[C@H]1C[C@@H]2CC[C@@H]3[C@H](CC[C@@]4(C)[C@H]3C[C@H]([N+]3(C)CCCCC3)[C@@H]4OC(C)=O)[C@@]2(C)C[C@@H]1[N+]1(C)CCCCC1 [Pancuronium (bromide hydrate)] | 15.9 | 4.02 | -3.48 | -0.432 | 5.41 |
| NCC(CC(=O)O)c1ccc(Cl)cc1 (racemic) [(±)-Baclofen] | -0.88 | 5.35 | 13.9 | -0.192 | 6.84 |
| C=C1C[C@@H]2[C@H](CC[C@]3(C)C(=O)CC[C@@H]23)[C@@]2(C)C=CC(=O)C=C12 [Exemestane] | 14.1 | 0.844 | -8.29 | -0.126 | 3.59 |
| C[N@+]1(CC2CC2)CC[C@]23c4c5ccc(O)c4O[C@H]2C(=O)CC[C@@]3(O)[C@H]1C5 [Methylnaltrexone (bromide)] | 3.91 | -0.955 | 8.76 | 7.78 | -7.48 |
| CC(NC(C)(C)C)C(=O)c1cccc(Cl)c1 (stereo not given) [Bupropion (hydrochloride)] | -1.99 | -4.01 | -3.52 | 2.84 | -2.98 |
| CCN(C)C(=O)Oc1cccc([C@H](C)N(C)C)c1 [Rivastigmine (tartrate)] | 0.964 | 4.99 | -2.5 | -3.03 | 5.01 |
| N.N.[Cl][Pt][Cl] [Cisplatin] | -2.35 | -10 | -16.8 | -5.63 | -0.233 |
| CN1C[C@H](C(=O)N[C@]2(C)O[C@@]3(O)[C@@H]4CCCN4C(=O)[C@H](Cc4ccccc4)N3C2=O)C[C@@H]2c3cccc4[nH]cc(c34)C[C@H]21 [Dihydroergotamine (mesylate)] | 16.4 | 11.9 | -6.95 | -1.86 | 2.36 |
| CN1[C@@H]2C[C@@H](OC(=O)[C@H](CO)c3ccccc3)C[C@H]1[C@@H]1O[C@@H]12 [Scopolamine (hydrobromide)] | 4.44 | 2.53 | -2.69 | -4.87 | 2.89 |
| CC(C)N(CCC(C(N)=O)(c1ccccc1)c1ccccn1)C(C)C (stereo not given) [Disopyramide] | 5.49 | -1.52 | 13.6 | 4.14 | 9.12 |
| O=C(O[C@H]1C[C@H]2CC[C@@H](C1)[N+]21CCCC1)C(O)(c1ccccc1)c1ccccc1 [Trospium (chloride)] | -11.2 | -0.27 | 1.73 | -0.832 | -4.92 |
| COc1ccc2c(c1)[C@]13CCCC[C@@H]1[C@H](C2)N(C)CC3 [Dextromethorphan (hydrobromide hydrate)] | 18.6 | 1.65 | -16 | -4.55 | -8.83 |
| COc1cc2c(c(OC)c1OC)-c1ccc(OC)c(=O)cc1[C@@H](NC(C)=O)CC2 [Colchicine] | -4.48 | -0.112 | 1.93 | 2.9 | 4.29 |
| CC(N)Cc1ccc(O)cc1 (stereo not given) [4-hydroxy Amphetamine (hydrochloride)] | 2.21 | -1.49 | 5.37 | 0.612 | -2.78 |
| C=CCN1C[C@H](C(=O)N(CCCN(C)C)C(=O)NCC)C[C@@H]2c3cccc4[nH]cc(c34)C[C@H]21 [Cabergoline] | 13.2 | -8.8 | -4.41 | 5.57 | -3.78 |
| COc1ccc(C(CN(C)C)C2(O)CCCCC2)cc1 (stereo not given) [Venlafaxine (hydrochloride)] | 16.6 | -10.3 | -21.1 | -5.65 | -7.48 |
| O=C1CC[C@@]2(O)[C@H]3Cc4ccc(O)c5c4[C@@]2(CCN3CC2CC2)[C@H]1O5 [Naltrexone (hydrochloride)] | 12.7 | 5.18 | 13.3 | 2.13 | 7.87 |
| ClC1C(Cl)C(Cl)C(Cl)C(Cl)C1Cl (stereo not given) [γ-Lindane] | 7.5 | 11.9 | 1.64 | -7.56 | -16.7 |
| C[N+]1(C)[C@@H]2C[C@@H](OC(=O)[C@H](CO)c3ccccc3)C[C@H]1[C@@H]1O[C@@H]12 [Methylscopolamine (bromide)] | -2.02 | 0.0162 | -10 | -2.49 | 0.657 |
| Nc1ccncc1 [4-Aminopyridine] | 5.12 | 6.44 | 9.5 | -2.32 | 10.7 |
| C=CCN1CC[C@]23c4c5ccc(O)c4O[C@H]2C(=O)CC[C@@]3(O)[C@H]1C5 [Naloxone (hydrochloride)] | 12.1 | -4.15 | 1.81 | 1.98 | 9.16 |
| CC(O)(CS(=O)(=O)c1ccc(F)cc1)C(=O)Nc1ccc(C#N)c(C(F)(F)F)c1 (stereo not given) [Bicalutamide] | -0.599 | 4.36 | 0.23 | 6.4 | 9.87 |
